Assay results published in PubChem BioAssay (NCI).
The panel holds about 83,000 compounds, 20% with a hit somewhere; the sample as a whole holds those more often.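 The endpoint reported here, percent growth, reads 100 for growth as untreated, 0 for no net growth and -100 for all cells dead.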 Activity calls are given as the source filed them. How the source made its calls: active means growth percent below 10; inactive means the rest.

Key:
Assay in all cases: NCI-60 one-dose screen, 48 h (100 = growth as untreated, 0 = no growth, -100 = all killed)
Settings in all cases: 10 µM unless noted
HCT-15 colon = tested on: HCT-15 colon
HT29 colon = tested on: HT29 colon
SNB-75 CNS = tested on: SNB-75 CNS
SNB-19 CNS = tested on: SNB-19 CNS
U251 CNS = tested on: U251 CNS
PC-3 prostate = tested on: PC-3 prostate
SK-MEL-5 melanoma = tested on: SK-MEL-5 melanoma
UACC-62 melanoma = tested on: UACC-62 melanoma
LOX IMVI melanoma = tested on: LOX IMVI melanoma
SK-MEL-28 melanoma = tested on: SK-MEL-28 melanoma
SK-MEL-2 melanoma = tested on: SK-MEL-2 melanoma
SN12C renal = tested on: SN12C renal
UO-31 renal = tested on: UO-31 renal
TK-10 renal = tested on: TK-10 renal
ACHN renal = tested on: ACHN renal
CAKI-1 renal = tested on: CAKI-1 renal
CCRF-CEM leukemia = tested on: CCRF-CEM leukemia
MOLT-4 leukemia = tested on: MOLT-4 leukemia
A498 renal = tested on: A498 renal

Measured: growth

O=C(O)C(Cc1ccccc1)N1C(=O)/C(=C/C(Cl)=C/c2ccc([N+](=O)[O-])cc2)SC1=S (stereo not given)
inactive: HCT-15 colon 41.2% | HT29 colon 30.8% | SNB-75 CNS 43% | SNB-19 CNS 32.2% | PC-3 prostate 31.2% | UO-31 renal 29.4% | TK-10 renal 50.1% | ACHN renal 40.7%
active: U251 CNS 8.38% | SK-MEL-5 melanoma 2.03% | UACC-62 melanoma -56.4% | LOX IMVI melanoma -74.2% | SK-MEL-28 melanoma 3.14% | SK-MEL-2 melanoma 9.02% | SN12C renal 8.76% | CAKI-1 renal 6.47% | CCRF-CEM leukemia 4.14% | MOLT-4 leukemia 0.405%

COc1ccc(C2SCC(=O)N2NC(=O)c2ccc(NC(=O)c3ccccn3)cc2)cc1OC (stereo not given)
inactive: HCT-15 colon 107% | HT29 colon 97.8% | SNB-75 CNS 84.3% | SNB-19 CNS 95.5% | U251 CNS 94.2% | PC-3 prostate 95.3% | SK-MEL-5 melanoma 102% | UACC-62 melanoma 91.5% | LOX IMVI melanoma 99.5% | SK-MEL-28 melanoma 104% | SK-MEL-2 melanoma 94.5% | SN12C renal 97.3% | UO-31 renal 89.7% | TK-10 renal 90.1% | ACHN renal 99.2% | CAKI-1 renal 96.9% | CCRF-CEM leukemia 101% | MOLT-4 leukemia 92.1%

Cc1ccc(S(=O)(=O)NCCCNc2nccc(-c3c(-c4ccccc4)nc4sccn34)n2)cc1
inactive: HCT-15 colon 47% | HT29 colon 18.5% | SNB-75 CNS 48.4% | SNB-19 CNS 75.4% | U251 CNS 63.1% | PC-3 prostate 30.9% | SK-MEL-5 melanoma 45% | UACC-62 melanoma 36.5% | LOX IMVI melanoma 32.6% | SK-MEL-28 melanoma 78.5% | SK-MEL-2 melanoma 82.9% | SN12C renal 48.1% | UO-31 renal 33.9% | TK-10 renal 85.8% | ACHN renal 37.7% | CAKI-1 renal 47.3% | CCRF-CEM leukemia 18.5% | MOLT-4 leukemia 43.5%

Cc1cccc(-n2c(C)nc3ccc(NC(=O)NCCCl)cc3c2=O)c1
active: CCRF-CEM leukemia -43.7%
inactive: HCT-15 colon 93.8% | HT29 colon 106% | SNB-75 CNS 77.5% | SNB-19 CNS 101% | U251 CNS 100% | PC-3 prostate 93.5% | SK-MEL-5 melanoma 102% | UACC-62 melanoma 103% | LOX IMVI melanoma 95.6% | SK-MEL-28 melanoma 113% | SK-MEL-2 melanoma 114% | SN12C renal 107% | UO-31 renal 94.2% | TK-10 renal 99.6% | ACHN renal 111% | CAKI-1 renal 97.6% | MOLT-4 leukemia 105%

COc1ccc(NC(=O)CSc2nc3ccc(Cl)cc3c(=O)n2-c2ccccc2C(F)(F)F)c(OC)c1OC
inactive: HCT-15 colon 97.8% | HT29 colon 97.3% | SNB-19 CNS 68.1% | U251 CNS 58% | PC-3 prostate 75.1% | SK-MEL-5 melanoma 89.7% | UACC-62 melanoma 68.7% | LOX IMVI melanoma 88% | SK-MEL-28 melanoma 92.1% | SK-MEL-2 melanoma 53.3% | SN12C renal 80.1% | UO-31 renal 77.6% | ACHN renal 61.2% | CAKI-1 renal 78.4% | A498 renal 78.3% | CCRF-CEM leukemia 33.7%
active: SNB-75 CNS -17.3%

COc1ccc(/C=C/C(=O)c2cccc(B(O)O)c2)cc1O
inactive: HCT-15 colon 12% | HT29 colon 69.5% | SNB-19 CNS 59.5% | U251 CNS 44.2% | PC-3 prostate 59.9% | SK-MEL-5 melanoma 81.7% | UACC-62 melanoma 33.7% | LOX IMVI melanoma 13.8% | SK-MEL-28 melanoma 79.2% | SK-MEL-2 melanoma 107% | SN12C renal 28.7% | UO-31 renal 19.9% | TK-10 renal 99.3% | ACHN renal 60.6% | A498 renal 52.1% | CCRF-CEM leukemia 37.3% | MOLT-4 leukemia 46.6%
active: SNB-75 CNS 9.35%

CC(C)(C)OC(=O)N[C@@H](Cc1ccccc1)C(=O)N(Cc1ccccc1)C1(C(=O)NCc2ccccc2)CCN(Cc2ccccc2)CC1
active: PC-3 prostate 1.58% | A498 renal 8.13% | MOLT-4 leukemia 7.74%
inactive: HCT-15 colon 36.1% | HT29 colon 23.9% | SNB-75 CNS 44.9% | SNB-19 CNS 31.6% | U251 CNS 33.8% | SK-MEL-5 melanoma 24.3% | UACC-62 melanoma 26% | LOX IMVI melanoma 39% | SK-MEL-28 melanoma 69.9% | SK-MEL-2 melanoma 55.9% | SN12C renal 19.3% | UO-31 renal 15.5% | TK-10 renal 62.3% | ACHN renal 40.8% | CCRF-CEM leukemia 33.9%

O=S(=O)(NCCNc1nccc(-c2c(-c3ccccc3)nc3sccn23)n1)c1ccc(O)cc1
inactive: HCT-15 colon 47.9% | HT29 colon 21.4% | SNB-75 CNS 28.7% | SNB-19 CNS 56.5% | U251 CNS 41.5% | PC-3 prostate 57.9% | UACC-62 melanoma 52.4% | LOX IMVI melanoma 31.4% | SK-MEL-28 melanoma 47.6% | SK-MEL-2 melanoma 49.7% | SN12C renal 40.3% | UO-31 renal 31.4% | TK-10 renal 62.2% | ACHN renal 25.8% | CAKI-1 renal 53.5% | CCRF-CEM leukemia 52.2% | MOLT-4 leukemia 28.7%
active: SK-MEL-5 melanoma 7.89%

COc1ccc(C2CC(c3cccs3)=NN2c2ccc(S(=O)(=O)NC(=O)NCc3cccc(OC)c3)cc2)cc1 (stereo not given)
inactive: HCT-15 colon 102% | HT29 colon 120% | SNB-75 CNS 99.9% | SNB-19 CNS 103% | U251 CNS 98.1% | PC-3 prostate 96.3% | SK-MEL-5 melanoma 50% | UACC-62 melanoma 31% | LOX IMVI melanoma 96.8% | SK-MEL-28 melanoma 48.3% | SK-MEL-2 melanoma 57.6% | SN12C renal 112% | UO-31 renal 87.2% | TK-10 renal 96% | ACHN renal 93.2% | CAKI-1 renal 94.7% | CCRF-CEM leukemia 88.1% | MOLT-4 leukemia 94.7%

O=C(CNC1CCCCC1)Nc1ccc(-c2nc3ccccc3s2)cc1
inactive: HCT-15 colon 62.9% | HT29 colon 62.3% | SNB-75 CNS 67.3% | SNB-19 CNS 91% | U251 CNS 65.1% | PC-3 prostate 79.7% | SK-MEL-5 melanoma 90.8% | UACC-62 melanoma 96.2% | LOX IMVI melanoma 73.9% | SK-MEL-28 melanoma 95.2% | SK-MEL-2 melanoma 105% | SN12C renal 86.7% | UO-31 renal 56.5% | TK-10 renal 103% | ACHN renal 99.1% | CAKI-1 renal 86% | CCRF-CEM leukemia 77.3% | MOLT-4 leukemia 54.1%

CCOC(=O)C1=C(C)NC(=O)NC1c1ccc(OCC(=O)N/N=C/c2ccc(Cl)cc2)cc1 (stereo not given)
inactive: HCT-15 colon 97.5% | HT29 colon 94.3% | SNB-75 CNS 79.1% | SNB-19 CNS 89.5% | U251 CNS 91.9% | PC-3 prostate 89% | SK-MEL-5 melanoma 97.1% | UACC-62 melanoma 87.3% | LOX IMVI melanoma 98.2% | SK-MEL-28 melanoma 105% | SK-MEL-2 melanoma 94.3% | SN12C renal 97% | UO-31 renal 93.7% | TK-10 renal 99% | ACHN renal 96.8% | CAKI-1 renal 99.8% | CCRF-CEM leukemia 92.1% | MOLT-4 leukemia 92.3%

CN=S(=O)(NC(=O)c1ccc(Cl)cc1Cl)c1ccc(Br)s1 (stereo not given)
inactive: HCT-15 colon 99.9% | HT29 colon 112% | SNB-75 CNS 73.4% | SNB-19 CNS 103% | U251 CNS 89.3% | PC-3 prostate 79.2% | SK-MEL-5 melanoma 95.3% | UACC-62 melanoma 99.9% | LOX IMVI melanoma 105% | SK-MEL-28 melanoma 102% | SK-MEL-2 melanoma 108% | SN12C renal 105% | UO-31 renal 89.4% | TK-10 renal 106% | ACHN renal 102% | A498 renal 67.8% | CCRF-CEM leukemia 96.8% | MOLT-4 leukemia 93.3%

COc1ccc(/C=C/C(=O)c2ccc(B(O)O)cc2)cc1O
inactive: HCT-15 colon 31.2% | HT29 colon 64.6% | SNB-75 CNS 72.6% | SNB-19 CNS 89.2% | U251 CNS 80.7% | PC-3 prostate 74.1% | SK-MEL-5 melanoma 93% | UACC-62 melanoma 76.9% | LOX IMVI melanoma 57.7% | SK-MEL-28 melanoma 90.3% | SK-MEL-2 melanoma 92.2% | SN12C renal 86.7% | UO-31 renal 60.8% | TK-10 renal 104% | ACHN renal 93.9% | A498 renal 61.8% | CCRF-CEM leukemia 82.6% | MOLT-4 leukemia 82.3%

CC(C)C[C@H](NC(=O)Cn1ccc(NCc2ccccc2)cc1=O)B(O)O
inactive: HCT-15 colon 23.5% | SNB-75 CNS 56.9% | SNB-19 CNS 42.2% | U251 CNS 44.6% | PC-3 prostate 49.2% | SK-MEL-28 melanoma 27.4% | SN12C renal 31.2%
active: HT29 colon -15.2% | SK-MEL-5 melanoma -9.84% | UACC-62 melanoma 4% | LOX IMVI melanoma -65.5% | SK-MEL-2 melanoma -6.74% | UO-31 renal -40.5% | TK-10 renal -10.7% | ACHN renal 9.74% | A498 renal -20.9% | CCRF-CEM leukemia 2.78% | MOLT-4 leukemia -10.3%

O=C(Nc1ccc(OCc2nnc(-c3ccc(Cl)cc3)o2)c(F)c1)Nc1ccc(Cl)c(Cl)c1
inactive: HCT-15 colon 48.4% | HT29 colon 32.8% | SNB-19 CNS 71.8% | U251 CNS 46.8% | PC-3 prostate 44.4% | SK-MEL-5 melanoma 75.6% | UACC-62 melanoma 60.9% | LOX IMVI melanoma 24.5% | SK-MEL-28 melanoma 61.5% | SK-MEL-2 melanoma 81.5% | SN12C renal 90.9% | UO-31 renal 56.3% | TK-10 renal 77.5% | A498 renal 67.9% | CCRF-CEM leukemia 51.7% | MOLT-4 leukemia 45.2%
active: SNB-75 CNS 6.81% | ACHN renal 3.37%

COc1cccc(/C=C/C(=O)c2sc(Nc3ccc(O)cc3)nc2C)c1
inactive: HCT-15 colon 83.7% | HT29 colon 82% | SNB-75 CNS 84.1% | SNB-19 CNS 95.1% | U251 CNS 89.6% | PC-3 prostate 85.9% | SK-MEL-5 melanoma 95.4% | UACC-62 melanoma 94.4% | LOX IMVI melanoma 87.5% | SK-MEL-28 melanoma 102% | SK-MEL-2 melanoma 79.9% | SN12C renal 86.2% | UO-31 renal 62% | TK-10 renal 114% | ACHN renal 98.1% | CAKI-1 renal 105% | CCRF-CEM leukemia 13.3% | MOLT-4 leukemia 30.8%

Cc1ccc(S(=O)(=O)OC2COCOC2C(OS(=O)(=O)c2ccc(C)cc2)C2OCOCC2OS(=O)(=O)c2ccc(C)cc2)cc1 (stereo not given)
inactive: HCT-15 colon 107% | HT29 colon 98.7% | SNB-75 CNS 115% | SNB-19 CNS 108% | U251 CNS 102% | PC-3 prostate 97.6% | SK-MEL-5 melanoma 99.9% | UACC-62 melanoma 98.3% | LOX IMVI melanoma 103% | SK-MEL-28 melanoma 118% | SK-MEL-2 melanoma 104% | SN12C renal 91.3% | UO-31 renal 95.8% | TK-10 renal 101% | ACHN renal 105% | CAKI-1 renal 105% | CCRF-CEM leukemia 100% | MOLT-4 leukemia 90.1%
